# Laboratory results from PubChem BioAssay.
# Results filed as inconclusive are left out. Active and inactive are the calls of the source.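 How the source made its calls, unless noted: active means normalized viability below 100% at a tested concentration; inactive means the rest.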
# Tests used:
# [1] = viability loss in pontine glioma line – cell-based, SU-DIPG-XVII, MIPE5.0, CellTiter-Glo, qHTS, dose response (AID 1347060; cut-off not given, nearly all actives have AC50 up to about 26 µM;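 further: cells exposed to compound for 48 hours before viability readout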); details: CellTiter-Glo ATP luminescence
# [2] = viability loss in pontine glioma line – cell-based, JHH-DIPG-1, MIPE4.0, CellTiter-Glo, qHTS, dose response (AID 1347062; cut-off not given, nearly all actives have AC50 up to about 27 µM;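 further: cells exposed to compound for two days before readout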); details: JHH-DIPG-1 viability, CellTiter-Glo ATP luminescence
# [3] = viability loss in pontine glioma line – cell-based, SU-DIPG-XIII, MIPE5.0, CellTiter-Glo, qHTS, dose response (AID 1347064; cut-off not given, nearly all actives have AC50 up to about 23 µM;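 further: cells exposed to compound for 48 hours before the viability read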); details: CellTiter-Glo ATP luminescence
# [4] = viability loss in pontine glioma line – cell-based, SU-DIPG-XXV, MIPE5.0, CellTiter-Glo, qHTS, dose response (AID 1347065; cut-off not given, nearly all actives have AC50 up to about 26 µM;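 further: cells exposed to compound for 48 hours before ATP readout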); details: CellTiter-Glo ATP luminescence
# [5] = growth inhibition of DIPG cells – cell-based, MIPE4.0 library, CellTiter-Glo luminescence, qHTS (AID 1347066; cut-off not given, nearly all actives have AC50 up to about 30 µM;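 further: cells exposed to compound for 48 hours before readout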); details: SU-DIPG-VI viability, CellTiter-Glo ATP luminescence
# [6] = JHH-DIPG-1 glioma cell viability, MIPE5.0 library, CellTiter-Glo luminescence, qHTS (AID 1347067; cut-off not given, nearly all actives have AC50 up to about 26 µM;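 further: cells exposed to compound for 48 hours before readout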); details: JHH-DIPG-1 glioma viability, CellTiter-Glo ATP luminescence
# [7] = growth inhibition of DIPG cells – cell-based, MIPE5.0 library, qHTS (AID 1347068; cut-off not given, nearly all actives have IC50 up to about 30 µM;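 further: cells exposed to compound for 48 hours before viability readout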); details: SU-DIPG-XXV viability
# [8] = viability loss with induced miR-34 in A549 – imaging, A549 dox-inducible miR-34, nuclei and caspase counts, primary screen (AID 1347080;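 active means compounds whose cell count with miR-34 switched on is under 0.7 times the count with it off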); details: A549 miR-34 inducible, Hoechst nuclei count, 48 h
# [9] = compounds altering HSF1 focus formation in cells – imaging, Selleck Cancer Library (AID 1347162; in the data active means plate-normalised HSF1 focus index below about 0.46); details: human cells, HSF1 nuclear foci imaging, at 10 µM; SSMD: measured here: HSF1 foci SSMD mean; cell count: measured here: cell number; plate-normalised HSF1 focus index: stronger effect = lower value
# [10] = MELAS cybrid and Rieske KO viability enhancers – cell-based, MELAS cybrids, Rieske KO mouse fibroblasts, CellTiter-Glo, primary screen (AID 1508586;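 active means mean z-score across replicates of 1.96 or higher in either the MELAS or the Rieske mutant cell line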;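 further: z relative to plate mean and SD of compound and empty wells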); details: low glucose
# [11] = drug combination growth inhibition, ovarian cancer – cell-based, oncology-focused library, rucaparib conditional, profiling panel (AID 1508598); details: patient-derived ovarian cancer cells, CellTiter-Glo viability, 144 h, stronger effect = lower value
# [12] = growth inhibition, single agent or in combination, cell-based, chromothripsis tumors, cisplatin or BGB combos (AID 1671449; in the data active means inhibition above about 80%;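 further: cells exposed for 96 hours; 0% = vehicle DMSO and 100% = killing by high DMSO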); details: LFS_MB_P medulloblastoma cells
# [13] = growth inhibition, single agent and combos, cell-based, chromothripsis tumors, cisplatin or BGB combos (AID 1671450; in the data active means inhibition above about 80%;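 further: cells exposed to compound for four days; 0% = vehicle DMSO and 100% = cell killing by high DMSO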); details: HDN33 neuroblastoma cells, stronger effect = higher value
# [14] = growth inhibition, single agents and combos, ICB984, cell-based, cisplatin or BGB combos, synergistic combos for chromothripsis tumors (AID 1671451; call rule not given here;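 further: cells exposed for 96 hours before readout; 0% = vehicle DMSO and 100% = killing by high DMSO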); details: ICB984 medulloblastoma cells, drug combinations, stronger effect = higher value
# [15] = growth inhibition, single agents and combos, HTB85, cell-based, BGB or cisplatin IC20 combos, synergistic combos for chromothripsis tumors (AID 1671453; in the data active means inhibition above about 80%;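 further: cells exposed for 96 hours before readout; 0% = vehicle DMSO and 100% = high DMSO killing control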); details: HTB85 osteosarcoma cells, drug combinations, stronger effect = higher value
# [16] = growth inhibition, MDA-MB-436, cell-based, BGB or cisplatin combos, synergistic combos for chromothripsis tumors (AID 1671458; call rule not given here;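 further: cells exposed for 96 hours; 0% = vehicle DMSO and 100% = killing by high DMSO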); details: MDA-MB-436 breast carcinoma growth inhibition, drug combinations, stronger effect = higher value
# [17] = BT084 cell growth, single and combined drugs, ICGC_MB145, cisplatin and BGB IC40 combos (AID 1671461; in the data active means inhibition above about 80%;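 further: cells exposed to drugs for 96 hours; 0% = vehicle DMSO and 100% = high DMSO full killing control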); details: BT084 medulloblastoma cells, drug combinations, stronger effect = higher value
# [18] = RCMB18 cell growth, single agent and combined, cisplatin and BGB IC40 combos (AID 1671462; in the data active means inhibition above about 80%;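 further: cells exposed to compound for four days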); details: RCMB18 medulloblastoma cells, stronger effect = higher value
# [19] = CRL1545 cell growth, single agent and combined, cisplatin and BGB IC20 combos (AID 1671464; in the data active means inhibition above about 80%;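 further: cells exposed to compound for 96 hours before readout; 0% = vehicle DMSO and 100% = high DMSO killing control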); details: CRL1545 osteosarcoma cells, stronger effect = higher value
# [20] = measured here: with BGB IC20 combination, at 0.5 µM
# [21] = measured here: with cisplatin IC20 combination, at 0.5 µM
smiles,measurement,setting,value
Nc1ccccc1NC(=O)c1ccc(CNc2nccc(-c3cccnc3)n2)cc1,AC50,[1],2630 nM (active)
same,AC50,[2],1480 nM (active)
same,AC50,[3],1480 nM (active)
same,AC50,[4],590 nM (active)
same,AC50,[5],1180 nM (active)
same,AC50,[6],1180 nM (active)
same,IC50,[7],2630 nM (active)
same,fold change,"[8]; stronger effect = lower value, cell number ratio, induced over uninduced",1.16 (inactive)
same,fold change,[8]; measured here: relative caspase fold change +Dox/-Dox,0.733
same,cell count,"[8]; measured here: total cells with miR-34 induction, stronger effect = lower value",1740
same,cell count,[8]; measured here: total cells without miR-34 induction,1500
same,SSMD,[9],2.12
same,cell count,[9],7260
same,plate-normalised HSF1 focus index,[9],1.13 (inactive)
same,z-score,"[10]; MELAS cybrid survival, CellTiter-Glo 48 h, stronger effect = higher value",-0.546 (inactive)
same,z-score,"[10]; Rieske KO mouse fibroblast survival, CellTiter-Glo 72 h",-2.11
same,viability,"[11]; at 0.000305 µM, OCI-C5x cells, with rucaparib 10 µM, 100% = cells with rucaparib alone",107% (inactive)
same,viability,"[11]; at 0.000305 µM, OCI-C5x cells, without rucaparib",111% (inactive)
same,viability,"[11]; at 0.000305 µM, OCI-P5x cells, with rucaparib 20 µM, 100% = cells with rucaparib alone",122% (inactive)
same,viability,"[11]; at 0.000305 µM, OCI-P5x cells, without rucaparib",119% (inactive)
same,viability,"[11]; at 0.00122 µM, OCI-C5x cells, with rucaparib 10 µM, 100% = cells with rucaparib alone",112% (inactive)
same,viability,"[11]; at 0.00122 µM, OCI-C5x cells, without rucaparib",110% (inactive)
same,viability,"[11]; at 0.00122 µM, OCI-P5x cells, with rucaparib 20 µM, 100% = cells with rucaparib alone",110% (inactive)
same,viability,"[11]; at 0.00122 µM, OCI-P5x cells, without rucaparib",116% (inactive)
same,viability,"[11]; at 0.00488 µM, OCI-C5x cells, with rucaparib 10 µM, 100% = cells with rucaparib alone",118% (inactive)
same,viability,"[11]; at 0.00488 µM, OCI-C5x cells, without rucaparib",115% (inactive)
same,viability,"[11]; at 0.00488 µM, OCI-P5x cells, with rucaparib 20 µM, 100% = cells with rucaparib alone",107% (inactive)
same,viability,"[11]; at 0.00488 µM, OCI-P5x cells, without rucaparib",108% (inactive)
same,viability,"[11]; at 0.0195 µM, OCI-C5x cells, with rucaparib 10 µM, 100% = cells with rucaparib alone",119% (inactive)
same,viability,"[11]; at 0.0195 µM, OCI-C5x cells, without rucaparib",117% (inactive)
same,viability,"[11]; at 0.0195 µM, OCI-P5x cells, with rucaparib 20 µM, 100% = cells with rucaparib alone",101% (inactive)
same,viability,"[11]; at 0.0195 µM, OCI-P5x cells, without rucaparib",96.7% (active)
same,viability,"[11]; at 0.0781 µM, OCI-C5x cells, with rucaparib 10 µM, 100% = cells with rucaparib alone",110% (inactive)
same,viability,"[11]; at 0.0781 µM, OCI-C5x cells, without rucaparib",101% (inactive)
same,viability,"[11]; at 0.0781 µM, OCI-P5x cells, with rucaparib 20 µM, 100% = cells with rucaparib alone",103% (inactive)
same,viability,"[11]; at 0.0781 µM, OCI-P5x cells, without rucaparib",94.4% (active)
same,viability,"[11]; at 0.313 µM, OCI-C5x cells, with rucaparib 10 µM, 100% = cells with rucaparib alone",67.3% (active)
same,viability,"[11]; at 0.313 µM, OCI-C5x cells, without rucaparib",71.1% (active)
same,viability,"[11]; at 0.313 µM, OCI-P5x cells, with rucaparib 20 µM, 100% = cells with rucaparib alone",72% (active)
same,viability,"[11]; at 0.313 µM, OCI-P5x cells, without rucaparib",77.1% (active)
same,viability,"[11]; at 1.25 µM, OCI-C5x cells, with rucaparib 10 µM, 100% = cells with rucaparib alone",6.09% (active)
same,viability,"[11]; at 1.25 µM, OCI-C5x cells, without rucaparib",5.69% (active)
same,viability,"[11]; at 1.25 µM, OCI-P5x cells, with rucaparib 20 µM, 100% = cells with rucaparib alone",15.2% (active)
same,viability,"[11]; at 1.25 µM, OCI-P5x cells, without rucaparib",19.7% (active)
same,viability,"[11]; at 5 µM, OCI-C5x cells, with rucaparib 10 µM, 100% = cells with rucaparib alone",5.71% (active)
same,viability,"[11]; at 5 µM, OCI-C5x cells, without rucaparib",5.7% (active)
same,viability,"[11]; at 5 µM, OCI-P5x cells, with rucaparib 20 µM, 100% = cells with rucaparib alone",9.81% (active)
same,viability,"[11]; at 5 µM, OCI-P5x cells, without rucaparib",8.93% (active)
same,inhibition,"[12]; at 0.5 µM, stronger effect = higher value",2.35% (inactive)
same,inhibition,"[12]; measured here: combination with BGB IC20, at 0.005 µM",-20.9%
same,inhibition,"[12]; measured here: combination with BGB IC40, at 0.005 µM",-59.1%
same,inhibition,"[12]; measured here: combination with BGB IC40, at 0.05 µM",-23.9%
same,inhibition,"[12]; measured here: combination with cisplatin, at 0.5 µM, stronger effect = higher value",45.4%
same,inhibition,"[12]; measured here: combination with cisplatin, at 5 µM, stronger effect = higher value",109%
same,inhibition,"[13]; BGB combo, at 5 µM",98.8%
same,inhibition,[13]; at 0.5 µM,51.5% (inactive)
same,inhibition,"[13]; cisplatin combo, at 5 µM",100%
same,inhibition,[13]; [20],59.9%
same,inhibition,[13]; [21],50.6%
same,inhibition,"[13]; single agent, at 5 µM",99.4%
same,inhibition,"[14]; BGB IC20 combo, at 0.005 µM",8.79%
same,inhibition,"[14]; BGB IC40 combo, at 0.005 µM",19.9%
same,inhibition,"[14]; BGB IC40 combo, at 0.05 µM",92.5%
same,inhibition,[14]; at 0.5 µM,-29.5% (inactive)
same,inhibition,"[14]; cisplatin combo, at 0.05 µM",92.7%
same,inhibition,"[14]; cisplatin combo, at 0.5 µM",-33.3%
same,inhibition,"[14]; cisplatin combo, at 5 µM",-7.7%
same,inhibition,"[14]; measured here: 5 uM single agent, at 5 µM",-12.8%
same,inhibition,[15]; at 0.5 µM,18.4% (inactive)
same,inhibition,"[15]; measured here: with BGB IC20, at 0.5 µM",20.6%
same,inhibition,"[15]; measured here: with BGB IC20, at 5 µM",98.9%
same,inhibition,"[15]; measured here: with cisplatin IC20, at 0.5 µM",17.4%
same,inhibition,"[15]; measured here: with cisplatin IC20, at 5 µM",99.2%
same,inhibition,"[15]; single agent, at 5 µM",99.2%
same,inhibition,[16]; at 0.5 µM,23.7% (inactive)
same,inhibition,"[16]; measured here: BGB combination, at 0.5 µM",20.7%
same,inhibition,"[16]; measured here: BGB combination, at 5 µM",64.6%
same,inhibition,"[16]; measured here: cisplatin combination, at 0.5 µM",9.8%
same,inhibition,"[16]; measured here: cisplatin combination, at 5 µM",64%
same,inhibition,[17]; at 0.5 µM,50.1% (inactive)
same,inhibition,"[17]; cisplatin combination, at 0.5 µM",50.8%
same,inhibition,"[17]; cisplatin combination, at 5 µM",83.4%
same,inhibition,"[17]; measured here: BGB IC40 combination 0.05 uM, at 0.05 µM",-5.63%
same,inhibition,"[17]; single agent, at 5 µM",99.8%
same,inhibition,[18]; at 0.5 µM,56.4% (inactive)
same,inhibition,"[18]; cisplatin combo, at 5 µM",95.3%
same,inhibition,"[18]; measured here: BGB IC40 combination, at 0.05 µM",-6.4%
same,inhibition,"[18]; measured here: combination with cisplatin, at 0.5 µM",76.3%
same,inhibition,"[18]; single agent, at 5 µM",94.7%
same,inhibition,[19]; at 0.5 µM,66.9% (inactive)
same,inhibition,[19]; [20],49.6%
same,inhibition,[19]; [21],75.1%
same,inhibition,"[19]; single agent, at 0.05 µM",31.7%
same,inhibition,"[19]; single agent, at 5 µM",90.8%
